From publication PMC7862700, “An all-to-all approach to the identification of sequence-specific readers for epigenetic DNA modifications on cytosine”

Tests used:
Test in all cases: DAPPL (digital affinity profiling via proximity ligation, sequencing); 10 mM Tris-HCl pH 7.5, 50 mM NaCl, 1 mM DTT, 4% glycerol, room temperature, 30 min; GST-TFs on glutathione beads, 16-mer random dsDNA library, 0.1% formaldehyde crosslink after washing; high values mean tight binding
Conditions in all cases: protein: recombinant; tags: N-terminal GST; dsDNA, one strand shown
GABPA = molecular target: T1, GABPA (Homo sapiens, UniProt Q06546 1-454)
T1 sequence: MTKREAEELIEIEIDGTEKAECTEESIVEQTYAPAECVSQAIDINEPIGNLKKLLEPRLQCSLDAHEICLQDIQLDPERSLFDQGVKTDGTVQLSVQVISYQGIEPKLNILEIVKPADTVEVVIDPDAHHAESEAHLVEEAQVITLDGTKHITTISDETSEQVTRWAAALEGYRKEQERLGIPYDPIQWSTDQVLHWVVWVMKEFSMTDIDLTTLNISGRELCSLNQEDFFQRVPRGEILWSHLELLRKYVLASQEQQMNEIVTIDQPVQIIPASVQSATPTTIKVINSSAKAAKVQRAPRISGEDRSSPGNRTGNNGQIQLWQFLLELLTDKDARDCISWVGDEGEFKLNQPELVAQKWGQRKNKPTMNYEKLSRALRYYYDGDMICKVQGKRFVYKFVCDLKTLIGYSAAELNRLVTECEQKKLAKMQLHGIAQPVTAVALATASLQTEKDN
Method in brief: (§1)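 Human transcription factors were made in yeast as GST fusions, captured on glutathione beads and barcoded with DNA. With a tag-only sample included, the pool was incubated with 200 nmole of a random double-stranded 16-mer DNA library in Tris/NaCl/DTT/glycerol buffer at room temperature for 30 min, then crosslinked with 0.1% formaldehyde after washing, ligated by proximity, amplified and sequenced. For binding signal, each hexamer's read frequency for a factor is divided by its frequency for the tag-only sample.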

SPIC = molecular target: T2, SPIC (Homo sapiens, UniProt Q8N5J4 1-248)
T2 sequence: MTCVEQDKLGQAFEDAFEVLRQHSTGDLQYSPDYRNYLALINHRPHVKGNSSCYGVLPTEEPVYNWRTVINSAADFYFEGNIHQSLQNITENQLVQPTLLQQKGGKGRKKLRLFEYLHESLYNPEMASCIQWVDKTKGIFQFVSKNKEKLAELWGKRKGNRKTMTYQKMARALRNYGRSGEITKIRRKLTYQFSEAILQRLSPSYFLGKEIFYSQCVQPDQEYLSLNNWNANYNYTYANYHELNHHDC
Method in brief: as §1

ELK4 = molecular target: T3, ELK4 (Homo sapiens, UniProt P28324-2 1-405)
T3 sequence: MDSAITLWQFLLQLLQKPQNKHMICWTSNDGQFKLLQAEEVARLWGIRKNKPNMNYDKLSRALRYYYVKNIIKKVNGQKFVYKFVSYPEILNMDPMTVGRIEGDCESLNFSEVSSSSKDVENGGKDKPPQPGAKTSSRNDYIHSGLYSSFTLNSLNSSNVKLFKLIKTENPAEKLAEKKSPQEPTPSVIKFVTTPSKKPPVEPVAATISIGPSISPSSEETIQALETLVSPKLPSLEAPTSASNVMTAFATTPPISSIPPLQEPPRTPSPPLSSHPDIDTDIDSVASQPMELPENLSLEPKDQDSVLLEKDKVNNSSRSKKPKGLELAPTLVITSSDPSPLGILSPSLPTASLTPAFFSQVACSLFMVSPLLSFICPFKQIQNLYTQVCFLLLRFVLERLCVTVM
Method in brief: as §1

ELF3 = molecular target: T4, ELF3 (Homo sapiens, UniProt P78545 1-371)
T4 sequence: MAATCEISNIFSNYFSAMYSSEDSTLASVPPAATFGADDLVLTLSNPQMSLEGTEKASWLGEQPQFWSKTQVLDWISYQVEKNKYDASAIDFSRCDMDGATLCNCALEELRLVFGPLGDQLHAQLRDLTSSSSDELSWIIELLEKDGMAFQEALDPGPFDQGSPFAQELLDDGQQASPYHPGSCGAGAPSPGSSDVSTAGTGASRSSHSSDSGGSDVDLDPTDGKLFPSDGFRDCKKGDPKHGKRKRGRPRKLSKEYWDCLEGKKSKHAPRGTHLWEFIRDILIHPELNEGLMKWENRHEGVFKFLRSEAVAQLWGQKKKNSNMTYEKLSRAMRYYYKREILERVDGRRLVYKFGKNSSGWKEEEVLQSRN
Method in brief: as §1

EHF = molecular target: T5, EHF (Homo sapiens, UniProt Q9NZC4 1-300)
T5 sequence: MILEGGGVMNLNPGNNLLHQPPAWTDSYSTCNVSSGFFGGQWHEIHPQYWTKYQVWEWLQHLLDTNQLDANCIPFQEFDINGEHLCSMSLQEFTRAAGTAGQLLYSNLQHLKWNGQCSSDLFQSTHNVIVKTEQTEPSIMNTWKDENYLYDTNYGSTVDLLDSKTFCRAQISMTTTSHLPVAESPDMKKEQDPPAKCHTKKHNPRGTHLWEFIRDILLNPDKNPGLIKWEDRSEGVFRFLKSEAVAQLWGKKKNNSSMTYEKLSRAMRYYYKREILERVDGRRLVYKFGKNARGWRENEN
Method in brief: as §1

SPI1 = SPI1 (Homo sapiens, UniProt P17947 1-270)
Method in brief: as §1

ELK3 = molecular target: T6, ELK3 (Homo sapiens, UniProt P41970 1-407)
T6 sequence: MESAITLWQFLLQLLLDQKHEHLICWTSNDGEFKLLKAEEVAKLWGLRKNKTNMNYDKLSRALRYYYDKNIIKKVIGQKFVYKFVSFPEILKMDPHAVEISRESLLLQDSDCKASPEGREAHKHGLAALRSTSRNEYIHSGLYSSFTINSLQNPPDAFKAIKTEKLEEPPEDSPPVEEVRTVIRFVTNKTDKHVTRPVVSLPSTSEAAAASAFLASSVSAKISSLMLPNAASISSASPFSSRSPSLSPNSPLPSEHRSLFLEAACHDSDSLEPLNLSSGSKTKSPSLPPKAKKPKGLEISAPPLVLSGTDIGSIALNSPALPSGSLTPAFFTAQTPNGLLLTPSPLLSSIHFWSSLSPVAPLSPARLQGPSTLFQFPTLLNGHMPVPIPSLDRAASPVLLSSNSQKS
Method in brief: as §1

FEV = molecular target: T7, FEV (Homo sapiens, UniProt Q99581 1-238)
T7 sequence: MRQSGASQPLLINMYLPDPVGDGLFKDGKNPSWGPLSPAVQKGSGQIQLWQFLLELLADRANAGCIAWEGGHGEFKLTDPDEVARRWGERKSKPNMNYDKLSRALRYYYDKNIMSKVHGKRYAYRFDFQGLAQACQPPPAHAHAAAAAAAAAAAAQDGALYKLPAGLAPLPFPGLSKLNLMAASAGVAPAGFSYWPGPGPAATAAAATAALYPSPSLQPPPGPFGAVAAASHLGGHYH
Method in brief: as §1

ETV1 = ETV1 (Homo sapiens, UniProt P50549 1-477)
Method in brief: as §1

ERF = molecular target: T8, ERF (Homo sapiens, UniProt P50548 1-548)
T8 sequence: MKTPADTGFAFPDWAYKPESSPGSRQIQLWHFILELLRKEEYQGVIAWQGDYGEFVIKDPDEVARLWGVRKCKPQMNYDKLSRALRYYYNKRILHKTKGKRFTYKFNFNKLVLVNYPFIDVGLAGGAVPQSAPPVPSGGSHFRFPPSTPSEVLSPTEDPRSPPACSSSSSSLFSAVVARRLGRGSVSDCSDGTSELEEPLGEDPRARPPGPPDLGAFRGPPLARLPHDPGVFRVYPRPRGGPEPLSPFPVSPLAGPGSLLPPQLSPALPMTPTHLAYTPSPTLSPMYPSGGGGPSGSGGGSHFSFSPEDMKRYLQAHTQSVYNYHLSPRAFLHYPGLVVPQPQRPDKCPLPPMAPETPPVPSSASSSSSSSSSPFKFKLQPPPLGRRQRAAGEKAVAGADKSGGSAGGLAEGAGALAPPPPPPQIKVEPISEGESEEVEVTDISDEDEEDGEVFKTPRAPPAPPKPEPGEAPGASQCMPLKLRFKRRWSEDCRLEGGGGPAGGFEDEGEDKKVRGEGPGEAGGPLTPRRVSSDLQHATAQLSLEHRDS
Method in brief: as §1

ETS2 = molecular target: T9, ETS2 (Homo sapiens, UniProt P15036 1-469)
T9 sequence: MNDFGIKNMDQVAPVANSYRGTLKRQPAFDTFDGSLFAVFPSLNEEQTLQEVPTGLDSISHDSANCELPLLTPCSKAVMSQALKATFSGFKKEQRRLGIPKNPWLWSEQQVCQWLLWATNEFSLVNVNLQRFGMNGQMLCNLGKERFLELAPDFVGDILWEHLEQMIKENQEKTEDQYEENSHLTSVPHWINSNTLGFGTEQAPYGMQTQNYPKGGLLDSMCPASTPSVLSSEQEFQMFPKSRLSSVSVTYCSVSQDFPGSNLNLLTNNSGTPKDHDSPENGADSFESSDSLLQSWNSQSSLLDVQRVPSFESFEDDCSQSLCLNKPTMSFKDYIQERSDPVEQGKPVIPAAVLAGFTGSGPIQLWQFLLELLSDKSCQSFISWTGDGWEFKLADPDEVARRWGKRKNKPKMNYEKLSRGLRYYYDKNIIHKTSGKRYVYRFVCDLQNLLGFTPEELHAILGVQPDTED
Method in brief: as §1

ELF5 = molecular target: T10, ELF5 (Homo sapiens, UniProt Q9UKW6-2 1-255)
T10 sequence: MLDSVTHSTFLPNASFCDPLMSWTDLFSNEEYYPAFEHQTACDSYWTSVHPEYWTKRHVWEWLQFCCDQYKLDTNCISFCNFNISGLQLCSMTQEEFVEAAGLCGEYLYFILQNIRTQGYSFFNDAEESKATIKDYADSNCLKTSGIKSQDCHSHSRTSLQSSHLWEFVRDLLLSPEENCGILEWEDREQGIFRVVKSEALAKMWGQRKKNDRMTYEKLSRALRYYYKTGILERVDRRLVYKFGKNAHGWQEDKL
Method in brief: as §1

ETV3 = molecular target: T11, ETV3 (Homo sapiens, UniProt P41162-2 1-143)
T11 sequence: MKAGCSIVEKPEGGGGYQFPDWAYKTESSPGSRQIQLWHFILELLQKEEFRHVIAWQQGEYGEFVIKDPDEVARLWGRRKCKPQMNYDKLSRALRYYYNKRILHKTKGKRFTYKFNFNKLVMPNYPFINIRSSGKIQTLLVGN
Method in brief: as §1

ETV6 = ETV6 (Homo sapiens, UniProt P41212 1-452)
Method in brief: as §1

Chain of ETV1 (P50549 whole entry): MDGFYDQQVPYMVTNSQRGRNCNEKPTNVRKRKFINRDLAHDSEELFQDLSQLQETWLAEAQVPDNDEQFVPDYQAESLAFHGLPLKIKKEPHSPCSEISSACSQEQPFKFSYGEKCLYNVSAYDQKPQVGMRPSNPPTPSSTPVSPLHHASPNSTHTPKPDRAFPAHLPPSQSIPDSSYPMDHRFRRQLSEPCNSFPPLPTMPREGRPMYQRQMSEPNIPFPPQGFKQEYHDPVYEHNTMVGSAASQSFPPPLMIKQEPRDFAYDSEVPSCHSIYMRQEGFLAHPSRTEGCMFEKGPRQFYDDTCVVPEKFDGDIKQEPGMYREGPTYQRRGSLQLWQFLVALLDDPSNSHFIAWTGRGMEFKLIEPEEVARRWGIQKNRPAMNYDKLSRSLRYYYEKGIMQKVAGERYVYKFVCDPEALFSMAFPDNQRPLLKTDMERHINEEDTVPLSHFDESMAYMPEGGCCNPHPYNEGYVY
Chain of ETV6 (P41212 whole entry): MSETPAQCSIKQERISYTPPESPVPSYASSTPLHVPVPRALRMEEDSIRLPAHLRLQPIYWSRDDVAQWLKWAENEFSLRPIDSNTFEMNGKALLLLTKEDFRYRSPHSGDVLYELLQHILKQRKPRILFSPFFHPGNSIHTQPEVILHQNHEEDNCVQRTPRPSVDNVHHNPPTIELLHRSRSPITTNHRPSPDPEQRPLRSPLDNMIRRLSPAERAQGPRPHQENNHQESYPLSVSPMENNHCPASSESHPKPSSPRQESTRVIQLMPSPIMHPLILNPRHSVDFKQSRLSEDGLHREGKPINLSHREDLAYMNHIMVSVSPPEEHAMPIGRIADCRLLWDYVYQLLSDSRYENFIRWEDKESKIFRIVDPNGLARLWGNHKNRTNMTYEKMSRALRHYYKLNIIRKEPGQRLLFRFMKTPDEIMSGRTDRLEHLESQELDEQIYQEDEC

ATAGTC
binding signal (GABPA): 1.01 fold enrichment (6-mer frequency, TF over GST control)
binding signal (SPIC): 1.1 fold enrichment (6-mer frequency, TF over GST control)
binding signal (ELK4): 1.04 fold enrichment (6-mer frequency, TF over GST control)
binding signal (ELF3): 1.07 fold enrichment (6-mer frequency, TF over GST control)

AGTAGC
binding signal (GABPA): 1.03 fold enrichment (6-mer frequency, TF over GST control)
binding signal (EHF): 1.01 fold enrichment (6-mer frequency, TF over GST control)
binding signal (SPI1): 1.22 fold enrichment (6-mer frequency, TF over GST control)
binding signal (ELK3): 1.05 fold enrichment (6-mer frequency, TF over GST control)
binding signal (FEV): 1.04 fold enrichment (6-mer frequency, TF over GST control)
binding signal (SPIC): 1.04 fold enrichment (6-mer frequency, TF over GST control)
binding signal (ELF3): 1.03 fold enrichment (6-mer frequency, TF over GST control)
binding signal (ETV1): 1.05 fold enrichment (6-mer frequency, TF over GST control)
binding signal (ERF): 1.01 fold enrichment (6-mer frequency, TF over GST control)
binding signal (ETS2): 1.07 fold enrichment (6-mer frequency, TF over GST control)
binding signal (ELF5): 1.04 fold enrichment (6-mer frequency, TF over GST control)
binding signal (ETV3): 1.08 fold enrichment (6-mer frequency, TF over GST control)
binding signal (ETV6): 1.08 fold enrichment (6-mer frequency, TF over GST control)
